In PubChem BioAssay (NCI) one finds growth data, which are given here for 11 molecules.

The panel holds about 83,000 compounds, 20% with a hit somewhere; the sample as a whole holds those more often.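 Treatment: one concentration, 48 hours, 96-well format. Scoring: percent growth, with anything below 10 considered active.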 A number with no mark means an inactive call. Calls of active or inactive are those of the source.

Some test systems named below: NCI-H23 lung; NCI-H226 lung; NCI-H322M lung; HOP-62 NSCLC; NCI-H460 lung; HOP-92 NSCLC; NCI-H522 lung; A549/ATCC NSCLC; 786-0 renal; COLO 205 colon; DU-145 prostate; MALME-3M melanoma; MDA-MB-231 breast; RXF 393 renal; SF-268 CNS; SF-295 CNS; SF-539 CNS; UACC-257 melanoma; K-562 leukemia.
What all share (experiment): NCI-60 one-dose screen, 48 h (100 = growth as untreated, 0 = no growth, -100 = all killed)
What all share (settings): 10 µM unless noted

Regarding `O=[N+]([O-])c1ccc2[nH]cc(-c3c4ccsc4cc4[nH]c5ccc([N+](=O)[O-])cc5c34)c2c1`, the growth is 7.93% (active) with NCI-H23 lung; -9.9% (active) with NCI-H226 lung; 20.4% in the test on NCI-H322M lung; 10.8% in the test on HOP-62 NSCLC; 4.39% (active) in the test on NCI-H460 lung; 26.8% in the test on HOP-92 NSCLC. Further, the growth is -22.9% (active) with NCI-H522 lung; 5.78% (active) in the test with A549/ATCC NSCLC; -44% (active) with 786-0 renal; -50.3% (active) in the test on COLO 205 colon; -14.3% (active) in the test with DU-145 prostate; 30.1% in the test with MALME-3M melanoma. The growth with MDA-MB-231 breast was -5.82% (active); in the test on RXF 393 renal, -42.2% (active); with SF-268 CNS, 19.3%; in the test with SF-295 CNS, -4.03% (active); with SF-539 CNS, -44.9% (active); in the test on UACC-257 melanoma, 41.8%.
`COc1ccc(-n2nnc(C(=O)NCCc3c[nH]c4ccc(F)cc34)c2C)cc1`: the growth in the test on NCI-H23 lung is 98.5%; with NCI-H226 lung it was 97.9%; in the test on NCI-H322M lung it was 101%; with HOP-62 NSCLC, 86.5%; in the test with NCI-H460 lung, 100%; in the test on HOP-92 NSCLC it was 87.6%. The growth in the test on NCI-H522 lung was 76.1%; in the test on A549/ATCC NSCLC, 82%; with 786-0 renal, 99.6%; with COLO 205 colon, 111%; with DU-145 prostate it was 107%; in the test with MALME-3M melanoma, 106%. The growth with MDA-MB-231 breast was 97.8%; with RXF 393 renal, 105%; with SF-268 CNS, 97.3%; in the test on SF-295 CNS, 102%; with SF-539 CNS, 103%; in the test with UACC-257 melanoma, 87.7%.
`CCCCCCCCc1cc[n+](CC(=O)c2ccc(Br)cc2)cc1`: the growth in the test on NCI-H23 lung is 49.5%; with NCI-H226 lung, 53.6%; with NCI-H322M lung it was 96.2%; in the test with HOP-62 NSCLC, 8% (active); in the test on NCI-H460 lung, -84.9% (active); in the test with HOP-92 NSCLC, 24.1%. The growth in the test with NCI-H522 lung is -91.5% (active); in the test with A549/ATCC NSCLC, -84.1% (active); in the test with 786-0 renal, 16.6%; in the test with COLO 205 colon, -89.6% (active); with DU-145 prostate, 37%; with MALME-3M melanoma it was -25.4% (active). The growth with MDA-MB-231 breast is 13.8%; with RXF 393 renal, -24% (active); in the test on SF-268 CNS, 52.5%; in the test with SF-295 CNS it was 34%; in the test on UACC-257 melanoma, -61.2% (active).
In the case of `CCOC(=O)c1ccc(-c2ccc3cc(OC)ccc3c2)nc1C`, the growth is 93% in the test on NCI-H23 lung; 116% with NCI-H226 lung; 90.3% in the test on NCI-H322M lung; 107% in the test with HOP-62 NSCLC; 103% with NCI-H460 lung; 104% in the test on HOP-92 NSCLC. The growth in the test on NCI-H522 lung was 72.7%; in the test with A549/ATCC NSCLC, 95.4%; in the test on 786-0 renal, 85.7%; with COLO 205 colon it was 105%; with DU-145 prostate it was 103%; in the test on MALME-3M melanoma it was 92.8%. Moreover, the growth is 104% with MDA-MB-231 breast; 116% in the test on RXF 393 renal; 96.4% in the test on SF-268 CNS; 100% in the test on SF-295 CNS; 98.9% with SF-539 CNS; 107% in the test on UACC-257 melanoma.
In the case of `COc1ccc2cc(-c3ccc(C(=O)NN)c(C)n3)ccc2c1`, the growth in the test with NCI-H23 lung was 95.5%; in the test on NCI-H226 lung, 103%; in the test on NCI-H322M lung, 94.6%; in the test on HOP-62 NSCLC it was 101%; in the test with NCI-H460 lung, 104%; with HOP-92 NSCLC, 96.2%. Besides, the growth in the test with NCI-H522 lung is 69.8%; with A549/ATCC NSCLC it was 93.1%; in the test on 786-0 renal, 95.1%; in the test with COLO 205 colon, 104%; in the test with DU-145 prostate it was 103%; with MALME-3M melanoma, 92.5%. The growth in the test with MDA-MB-231 breast is 97.4%; in the test with RXF 393 renal, 113%; in the test with SF-268 CNS, 91.9%; in the test with SF-295 CNS it was 99%; with SF-539 CNS, 103%; with UACC-257 melanoma, 99.6%.
Turning to `Nc1c(-c2nc3ccc(Br)cc3c(=O)[nH]2)nnn1-c1ccccc1`, the growth was 82.6% with NCI-H23 lung; 107% in the test with NCI-H226 lung; 71.5% with NCI-H322M lung; 87% in the test on HOP-62 NSCLC; 43.5% in the test with NCI-H460 lung; 94.7% with HOP-92 NSCLC. Besides, the growth was 73.9% in the test on NCI-H522 lung; 74.8% in the test on A549/ATCC NSCLC; 87.6% with 786-0 renal; 102% in the test with COLO 205 colon; 62.3% with DU-145 prostate; 86.8% in the test on MALME-3M melanoma. Moreover, the growth is 82.2% in the test on MDA-MB-231 breast; 103% with RXF 393 renal; 60% in the test with SF-268 CNS; 68% with SF-295 CNS; 90.9% in the test on SF-539 CNS; 95.9% with UACC-257 melanoma.
For `COc1c(C)cnc(CSc2nc(-c3ccc(C)cc3)cn2-c2ccc(Cl)cc2)c1C`, the growth in the test on NCI-H23 lung was 97%; with NCI-H226 lung, 102%; in the test with NCI-H322M lung, 80.9%; in the test on HOP-62 NSCLC it was 89.5%; in the test on NCI-H460 lung, 101%; in the test with HOP-92 NSCLC, 103%. Further, the growth in the test with NCI-H522 lung was 55.9%; with A549/ATCC NSCLC it was 88.6%; with 786-0 renal it was 95.3%; with COLO 205 colon it was 96%; in the test with DU-145 prostate, 107%; with MALME-3M melanoma, 93.4%. For the same molecule, the growth in the test with MDA-MB-231 breast is 88.5%; in the test on RXF 393 renal, 108%; in the test on SF-268 CNS, 99.6%; in the test on SF-295 CNS, 110%; with SF-539 CNS, 105%; in the test on UACC-257 melanoma, 91.5%.
With `N#Cc1c(N)nc2c(nnn2-c2cccc(C(F)(F)F)c2)c1N`, the growth in the test with NCI-H23 lung is 86.6%; with NCI-H226 lung, 92.4%; in the test on NCI-H322M lung, 89.8%; in the test on HOP-62 NSCLC it was 80.5%; with NCI-H460 lung it was 95.9%; with HOP-92 NSCLC, 77.6%. The growth is 75.2% with NCI-H522 lung; 78% with A549/ATCC NSCLC; 101% in the test with 786-0 renal; 104% in the test on COLO 205 colon; 99% in the test on DU-145 prostate; 121% in the test with MALME-3M melanoma. The growth in the test with MDA-MB-231 breast was 78.3%; in the test on RXF 393 renal, 92.7%; in the test on SF-268 CNS, 91.9%; in the test on SF-295 CNS, 95.6%; with SF-539 CNS it was 96.9%; in the test on UACC-257 melanoma, 103%.
Consider `Cn1ccc(Cc2cnc(N)s2)n1`, for which the growth in the test on NCI-H23 lung is 101%; in the test on NCI-H226 lung it was 98.8%; in the test on NCI-H322M lung it was 102%; in the test with HOP-62 NSCLC, 100%; in the test on NCI-H460 lung it was 106%; in the test on HOP-92 NSCLC, 98.1%. Besides, the growth in the test with NCI-H522 lung was 84.3%; with A549/ATCC NSCLC, 84.3%; with 786-0 renal, 101%; with COLO 205 colon, 105%; with DU-145 prostate it was 110%; with MALME-3M melanoma, 100%. Besides, the growth was 104% in the test on MDA-MB-231 breast; 107% with RXF 393 renal; 100% in the test on SF-268 CNS; 107% in the test with SF-295 CNS; 99.5% in the test with SF-539 CNS; 81.7% in the test on UACC-257 melanoma.
Consider `O=C(Nc1ccccc1)c1sc(-c2cccc(C(F)(F)F)c2)cc1O`, for which the growth in the test on NCI-H23 lung was 54.1%; in the test with NCI-H226 lung, 80.1%; with NCI-H322M lung, 77.1%; with HOP-62 NSCLC, 79.5%; in the test on NCI-H460 lung, 49.4%; with HOP-92 NSCLC, -7.04% (active). Moreover, the growth is 39.6% in the test with NCI-H522 lung; 64.2% in the test on A549/ATCC NSCLC; 89.6% in the test with 786-0 renal; 107% in the test on COLO 205 colon; 82.4% with DU-145 prostate; 81.4% in the test on MALME-3M melanoma. The growth is 91.9% with MDA-MB-231 breast; 102% in the test on RXF 393 renal; 82.8% in the test on SF-268 CNS; 82.9% in the test with SF-295 CNS; 42.2% with SF-539 CNS; 46.9% in the test on UACC-257 melanoma.
For `Cc1c2c(cn1Cc1ccccc1)CCc1cn(C)nc1-2`, the growth in the test on NCI-H23 lung was 63.7%; in the test on NCI-H226 lung, 95.3%; in the test with NCI-H322M lung it was 107%; in the test on HOP-62 NSCLC it was 92.1%; with NCI-H460 lung, 93.3%; with HOP-92 NSCLC, 40%. Besides, the growth in the test on NCI-H522 lung is 78.3%; in the test on A549/ATCC NSCLC it was 89.8%; in the test on 786-0 renal, 81.8%; in the test with DU-145 prostate, 111%; with K-562 leukemia, 58.1%; in the test on MALME-3M melanoma, 101%. The growth in the test with MDA-MB-231 breast is 89.5%; with RXF 393 renal, 83.9%; in the test on SF-268 CNS, 102%; in the test on SF-295 CNS it was 57.7%; in the test with SF-539 CNS, 83.1%; in the test with UACC-257 melanoma, 79.3%.
